From PubChem BioAssay AID463173 (ICCB-Longwood Screening Facility, Harvard Medical School, 2010)
Out of some 52,000 compounds screened, about 4,300 (8.3%) were called active. Rule as the data show it: active = survival mostly below about 52% (no sharp cut-off); inactive = mostly above about 56%. What follows is part of a selection rich in actives, with near analogues and random picks from the rest.

The molecules below were run on DeltatarO mutant (assay: growth inhibition of S. aureus wild type versus tarO mutant, primary screen, teichoic acid synthesis inhibitors, RN4220, OD600 (AID 463173)). Details: OD600, 18 h, active compounds read low, screened at 18.75 µg/mL (by protocol).
In the case of `O=C(COc1ccccc1[N+](=O)[O-])Nc1cc(-c2nc3cc(Cl)ccc3o2)ccc1Cl`, the survival is reported as 66% (inactive). In the case of `CCCCc1ccc(NC(=O)c2ccc3c(c2)CCN3S(=O)(=O)CC)cc1`, the survival is reported as 38% (active). `COc1ccc(-n2c(SCC(=O)Nc3nnc(C)s3)nc3c([nH]c4ccccc43)c2=O)cc1` was tested, and the survival was 83% (inactive). With `COc1ccccc1NC(=O)C1=C(C)NC2=C(C(=O)CCC2)C1c1cc2c(cc1Br)OCO2` (stereo unspecified) the survival was 44% (active). In the case of `Cc1ccc(-c2nnn(CC(=O)N(CC(=O)NCC3CCCO3)C3CCN(Cc4ccccc4)CC3)n2)o1` (stereo unspecified), the survival is reported as 83% (inactive). With `COCCNS(=O)(=O)c1ccc(S(=O)(=O)N2CCCCC2)cc1` the survival was 103% (inactive). For `CCn1c2ccccc2c2cc(CN3CCN(Cc4ccccc4C)CC3)ccc21`, the survival was -3% (active). For `Cc1ccc(CNC(=O)Cn2c(SCC(=O)Nc3ccc(F)cc3)nc3ccccc32)cc1`, the survival was 126% (inactive). In the case of `CN(C)S(=O)(=O)c1ccc(S(=O)(=O)N(Cc2ccccc2F)C2CC2)cc1`, the survival is reported as 91% (inactive). `Cc1cccc(NC(=O)CSc2ncc(-c3ccc(Br)cc3)[nH]2)c1` was tested, and the survival was 110% (inactive). With `CCOc1ccc2cc(-c3nnc(Nc4ccc(C)cc4)s3)c(=O)oc2c1` the survival was 80% (inactive). In the case of `COc1ccc(NC(=O)C2=C(C)C(=O)OC23CCN(C(C)C)CC3)cc1Cl`, the survival is reported as 83% (inactive). With `Cn1nc(-c2ccc(OCC(=O)Nc3cccc(C(F)(F)F)c3)cc2)c2ccccc2c1=O` the survival was 78% (inactive). In the case of `COc1cc(NC(=O)c2nn(C)c3c2CS(=O)(=O)c2ccccc2-3)cc(OC)c1`, the survival is reported as 68% (inactive). In the case of `N#Cc1c(N)nc2c(c1-c1ccccc1)CCCC2`, the survival is reported as 102% (inactive). In the case of `COC(=O)c1ccc(NC(=O)CC2C(=O)N(c3cccc(C)c3)C(=O)N2Cc2ccco2)cc1` (stereo unspecified), the survival is reported as 92% (inactive). `CC(C)n1c(N2CCN(Cc3ccc(Cl)cc3)CC2)nc2ccccc21` was tested, and the survival was 83% (inactive). In the case of `CCCOc1ccc(-c2nc(SC)[nH]c(=O)c2C#N)cc1OC`, the survival is reported as 79% (inactive). With `O=c1[nH]ncc(NCCc2ccccc2)c1Cl` the survival was 101% (inactive). For `Cc1nn(C(=O)COc2ccccc2)c(C)c1Sc1ccccc1`, the survival was 115% (inactive). In the case of `O=C(Cn1cc(C(=O)C2CCCCC2)c2ccccc21)Nc1ccccc1Cl`, the survival is reported as 76% (inactive). `COc1cccc(NC(=O)c2oc3ccccc3c2NC(=O)C2CCCCC2)c1` was tested, and the survival was 66% (inactive). In the case of `Cc1cccc(N2C(=O)C(CC(=O)Nc3cccc(F)c3)N(Cc3cccs3)C2=O)c1` (stereo unspecified), the survival is reported as 8% (active). For `CCOc1ccc(Br)cc1CNCCSc1nnnn1-c1ccccc1`, the survival was 23% (active). For `CC(=O)NCCNC(=O)CCCc1nnc2n(C)c(=O)c3sccc3n12`, the survival was 93% (inactive). In the case of `COc1ccccc1NC(=O)N1CCN(Cc2nc3ccc(C)cc3o2)CC1`, the survival is reported as 84% (inactive). In the case of `CN(Cc1ccccc1)C(=O)CSc1nc2ccccc2n1Cc1ccccc1F`, the survival is reported as 86% (inactive). For `CCN1CCN(Cc2c(O)ccc3c(=O)c(Oc4ccccc4C(C)C)c(C(F)(F)F)oc23)CC1`, the survival was 51% (active). In the case of `O=C(OCc1cc(=O)n2c3c(sc2n1)CCCC3)c1cccc(NC(=O)c2ccccc2F)c1`, the survival is reported as 115% (inactive). For `COc1ccc(Cn2ccc3nc(C)c(C(=O)Nc4ccc(F)cc4)cc3c2=O)cc1`, the survival was 20% (active). For `Cc1ccc(CN2C(=O)c3ccccc3Sc3ccc(C(=O)NCCCN4CCOCC4)cc32)cc1`, the survival was 126% (inactive). With `CCOC(=O)c1c(NC(=O)c2cc(-c3ccc(OC)cc3)on2)sc(C)c1C` the survival was 45% (active). For `Nc1ncc(S(=O)(=O)NCc2ccccc2)cn1`, the survival was 70% (inactive). With `Cc1ccc(-n2ncc3c(N(CC(C)C)CC(C)C)ncnc32)c(C)c1` the survival was 78% (inactive). In the case of `Cc1c(CNC2CCCCC2)c(C(=O)O)c(C)n1Cc1ccc(F)cc1`, the survival is reported as 85% (inactive). In the case of `CCOc1ccc(S(=O)(=O)N(CC(=O)Nc2ccc3c(c2)OCO3)c2ccccc2)cc1`, the survival is reported as 72% (inactive). `Cc1ccccc1OC(=O)c1cc(-c2ccc3c(c2)OCCO3)on1` was tested, and the survival was -1% (active). In the case of `Cc1nn2c(C)c(C(=O)NCCc3ccccc3)cnc2c1-c1ccccc1`, the survival is reported as 81% (inactive). `COc1ccc(C(=O)c2sc3nc(-c4ccc(F)cc4)ccc3c2N)cc1` was tested, and the survival was 81% (inactive). With `Cc1ccccc1C(=O)n1nc(-c2cccnc2)nc1NCc1ccc(F)cc1` the survival was 48% (inactive). For `COc1ccccc1-c1noc(-c2ccc(NC3CCCC3)c([N+](=O)[O-])c2)n1`, the survival was 43% (active). In the case of `Cc1cccc(C)c1OCCn1c(CCNC(=O)C2CCCCC2)nc2ccccc21`, the survival is reported as 57% (inactive). `COc1cc(NC(=O)CCc2nc3cccnc3n2Cc2cccs2)cc(OC)c1OC` was tested, and the survival was 78% (inactive). `Cc1nc2ccn(Cc3ccco3)c(=O)c2cc1C(=O)NCc1ccc(Cl)cc1` was tested, and the survival was 47% (active). For `Cn1c(=O)c2c(nc(SCC(=O)Nc3ccc(F)cc3)n2Cc2ccc(Cl)cc2)n(C)c1=O`, the survival was 31% (active). For `N#Cc1c2c(c(N3CCOCC3)[nH]c1=S)CCCC2`, the survival was 94% (inactive). `Cc1cc(C)c(Cn2c(=O)n(-c3ccccc3Cl)c(=O)c3c(C)c(C(=O)N(C)C)sc32)c(C)c1` was tested, and the survival was 86% (inactive). For `O=C(CSc1ncc2c(n1)-c1ccccc1N(Cc1ccc(F)cc1)S2(=O)=O)c1ccc(Cl)cc1`, the survival was 89% (inactive). In the case of `Cc1ccc(NC(=O)C(CC(C)C)N2Cc3ccccc3C2=O)cc1F` (stereo unspecified), the survival is reported as -5% (active). With `CC1CCN(Cc2c(O)ccc3c(=O)c(-c4ccc(Cl)cc4)c(C(F)(F)F)oc23)CC1` the survival was 60% (inactive). `Cc1ccc(-c2cc(C(=O)NCc3cnn(C)c3C)c3ccccc3n2)cc1C` was tested, and the survival was 49% (active). For `Cc1ccc(C(=O)Nc2cccc(O)c2)cc1S(=O)(=O)N1CCCCCC1`, the survival was 79% (inactive). `CCOc1ccccc1NC(=O)c1cnn2c(C(F)F)cc(-c3ccccc3)nc12` was tested, and the survival was 58% (active). In the case of `COc1ccc(CCNC(=O)CCS(=O)(=O)c2cc(Br)cc3c2N(C(C)=O)CC3)cc1OC`, the survival is reported as 53% (inactive). `COc1ccc(CCNS(=O)(=O)c2ccc(F)c(C(=O)Nc3ccc(Cl)cc3)c2)cc1OC` was tested, and the survival was 104% (inactive). For `COc1ccc(CNc2oc(-c3ccc(COc4ccc(Cl)cc4)o3)nc2C#N)cc1`, the survival was 97% (inactive). With `COc1ccc(-c2cc(C(=O)Nc3c(C)nn(Cc4ccc(C)cc4)c3C)no2)cc1OC` the survival was 60% (inactive). For `COc1ccc(NS(=O)(=O)c2ccc3[nH]c4c(c3c2)CCCCCC4)cc1`, the survival was -2% (active). With `Cc1cc(F)ccc1S(=O)(=O)Nc1cc2c(C(=O)O)c(C)oc2c2ccccc12` the survival was 39% (active). In the case of `COc1ccc(C(=O)Nc2cccc(C(=O)OCc3cc(=O)n4nc(C5CC5)sc4n3)c2)cc1`, the survival is reported as 115% (inactive). In the case of `O=C(Cn1c(=O)nc(-c2ccccc2)c2cc(Cl)ccc21)Nc1ccc(F)c(Cl)c1`, the survival is reported as 75% (inactive). With `COc1ccc(-n2nc3ccc(NC(=O)COc4ccc(C)c(C)c4)cc3n2)cc1` the survival was 56% (inactive). With `O=C(COc1ccccc1Cl)Nc1ccc(-c2nc3ccccc3s2)cc1` the survival was 52% (inactive). `O=S(=O)(NC1CCCC1)c1ccc(Br)cc1` was tested, and the survival was 93% (inactive). `O=C(NC1CCCC1)C(c1ccsc1)N(C(=O)Cc1cccs1)c1ccccc1` (stereo unspecified) was tested, and the survival was 86% (inactive). In the case of `CCc1nc2sc3c(N4CCCCC4)ncnc3c2c2c1CCCC2`, the survival is reported as 175% (inactive). For `COC(=O)C(Cc1c[nH]c2ccccc12)NC(=O)COc1cccc(C)c1` (stereo unspecified), the survival was 65% (inactive). `CC1CCC(Nc2nc3c(-c4cccc(C(F)(F)F)c4)nnn3c3ccccc23)CC1` (stereo unspecified) was tested, and the survival was -3% (active). For `CCS(=O)(=O)c1ncc(Cl)c(C(=O)Nc2c(C(=O)Nc3cccc(C)c3)oc3ccccc23)n1`, the survival was 67% (inactive). With `CCOC(=O)c1ccc(N2C(=O)c3n[nH]c(-c4ccco4)c3C2c2ccc(O)c(OC)c2)cc1` (stereo unspecified) the survival was 118% (inactive). `Cc1cccc(NC(=O)CCCn2c(C)c3cnn(-c4ccccc4)c(=O)c3c2C)c1C` was tested, and the survival was 71% (inactive). For `Cc1ccc(C(=O)CSc2nc(-c3ccccc3)nc3c2CCCC3)c(C)c1`, the survival was 47% (inactive). `COC(=O)c1cccc(CN2C(=O)SC(Nc3ccc(Cl)cc3)C2=O)c1` (stereo unspecified) was tested, and the survival was 42% (inactive). For `Fc1ccc(CNc2nc(-c3ccc(Cl)cc3)cc(C(F)(F)F)n2)cc1`, the survival was 12% (active). In the case of `CCN(CC)N=Nc1ccc(S(=O)(=O)N=C(C)O)cc1`, the survival is reported as 87% (inactive). For `Cc1ccccc1C(=O)Nc1cccc(OCc2cc(=O)n3c(C)csc3n2)c1`, the survival was 96% (inactive). For `CC(C)CCOc1ccc(Cn2c(=O)sc3ccccc32)cc1`, the survival was 0% (active). For `COc1ccc(-c2noc(CN(C)S(=O)(=O)c3c(C)cc(C)cc3C)n2)cc1OC`, the survival was 45% (inactive). In the case of `CC1CCc2c(sc(NC(=O)CCCOc3ccc(C(C)(C)C)cc3)c2C(N)=O)C1` (stereo unspecified), the survival is reported as 60% (inactive). `Cn1c(C(=O)Nc2ccc(OC(F)(F)F)cc2)cc2c(=O)n3ccccc3nc21` was tested, and the survival was 55% (active). In the case of `Cc1ccc(NC(=O)CSc2nc(C)c(Cc3ccccc3)c(=O)[nH]2)cc1`, the survival is reported as 48% (inactive). `Cc1c(C(=O)OC(C)C)sc(NC(=O)C2c3ccccc3Oc3ccccc32)c1C(=O)OC(C)C` was tested, and the survival was 80% (inactive). `CC1CCC(NC(=O)c2ccc(CS(=O)(=O)c3cccc(C(F)(F)F)c3)o2)CC1` (stereo unspecified) was tested, and the survival was 75% (inactive). For `CCCCCOC(=O)CSc1ncnc2c1sc1nc(N3CCOCC3)c3c(c12)CCCC3`, the survival was 71% (inactive). With `COc1ccc(-c2cc(C(=O)NCCc3ccccc3)c3cc(C(C)C)ccc3n2)cc1` the survival was 76% (inactive). With `COC(=O)c1ccccc1NC(=O)c1ccc2c(Cl)c3c(nc2c1)CCCC3` the survival was 80% (inactive).
